Assay outcomes: PubChem, ICCB-Longwood Screening Facility, Harvard Medical School
Mtb MbtI inh = MbtI salicylate synthase inhibition | purified MbtI enzyme, fluorescence intensity read-out | inhibition, % (test concentration not listed) | P9WFX0 | 0.89% of 100,000 active; in the data active = inhibition mostly above about 56%, no sharp cut-off; inactive = mostly below about 77%
Target sequence (P9WFX0 whole entry, looked up): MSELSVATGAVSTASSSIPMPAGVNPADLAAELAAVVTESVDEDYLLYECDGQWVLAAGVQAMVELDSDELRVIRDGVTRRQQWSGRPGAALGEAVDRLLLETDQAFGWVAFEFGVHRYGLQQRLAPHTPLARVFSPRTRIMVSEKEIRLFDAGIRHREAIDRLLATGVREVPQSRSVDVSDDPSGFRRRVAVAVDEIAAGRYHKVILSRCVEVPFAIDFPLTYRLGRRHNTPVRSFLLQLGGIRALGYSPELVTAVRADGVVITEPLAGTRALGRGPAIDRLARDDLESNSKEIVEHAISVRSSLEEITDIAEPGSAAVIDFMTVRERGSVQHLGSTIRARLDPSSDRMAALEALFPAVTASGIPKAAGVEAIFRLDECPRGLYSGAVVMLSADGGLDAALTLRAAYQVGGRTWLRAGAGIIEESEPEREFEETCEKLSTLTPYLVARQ
AID504770 = E. coli YBA685 growth inhibition, screen for V. cholerae RctB inhibitors | E. coli YBA685 rctB-dependent plasmid, OD600 growth, 3 h; stronger effect = lower value | z-score (no concentration beside the values) | 0.27% of 130,000 active | AID 504770; in the data active = z-score below about -2, passing the limit was not always enough
PV pol inh = inhibitors of poliovirus RNA polymerase binding and polymerization | poliovirus polymerase elongation, fluorescence polarization; stronger effect = lower value | % elongation, % (compound at 16.7 µg/mL) | 0.66% of 150,000 active; in the data active = % elongation below about 90%
Mtb MenB inh = inhibitors of Mycobacterium tuberculosis MenB enzyme | MenB enzyme assay, absorbance read-out | inhibition, % (test concentration not listed) | P9WNP5 | 0.43% of 100,000 active; in the data active = inhibition above about 21%, passing the limit was not always enough
A number is an active result; - = inactive; . = not tested or not shown. Shown are actives, neighbours in structure and some others; about 1.5% of the full set was active somewhere.

SMILES	Mtb MbtI inh	AID504770	PV pol inh	Mtb MenB inh
CC(C)(C)C1=CC(C(C#N)C#N)c2ccccc2O1 (stereo not given)	-	-2.1	-	.
O=C1OC(c2ccccc2)=N/C1=C\c1ccsc1	.	-	.	.
CCc1nnc(Cn2nnc3c(=O)[nH]c(C(=O)Nc4ccc(C)cc4)nc32)s1	-	-	86	-
O=C(NCCN1CCN(Cc2ccccc2)CC1)Nc1ccc(OCc2ccccc2)cc1	-	-	-	-
O=C(Nc1nccs1)c1cccc(Cl)c1	-	-	-	-
CC(=C1C(=O)c2ccccc2C1=O)N1CCc2ccccc2C1	-	-	89	-
CC1Cc2ccccc2N1C(=O)/C=C/c1cccc(F)c1 (stereo not given)	-	-	-	-
O=S(=O)(NN=Cc1cn(-c2ccccc2)nc1-c1ccco1)c1ccc(Cl)cc1	90.5	-	-	-
COc1ccccc1C(=O)CN1CCCCC1C (stereo not given)	-	-	-	-
C=CCN(CC=C)Cn1[nH]c(-c2cccs2)nc1=S	96	-	-	-
CC(C)N(C(=O)Cn1c(-c2cccnc2)ccc(C#N)c1=O)C(C)C	-	-	-	-
C=C1C(=O)OC2C[C@@H](C)[C@@H]3C=CC(=O)[C@@]3(C)[C@@H](O)C12 (stereo not given in full)	.	.	-	-
CNC(=O)C1c2ccccc2Oc2ccccc21	-	-	-	-
N#CCc1ccc(NC(=O)c2nccnc2C(=O)O)cc1	-	-	-	-
Cc1c(C(=O)N=c2sc3ccccc3n2C)sc2nc3n(c(=O)c12)CCC3	-	-	-	-
CSc1nsc(SC)c1NC(=O)OCCc1ccccn1	.	-	.	.
CCOC(=O)c1c(-c2ccc(C)cc2)csc1NC(=O)c1cc(-c2ccc(Cl)cc2)on1	.	.	-	.
COC1=CC(=O)C(C)=CC1=O	.	-3.15	.	.
COc1ccc(CCNC(=O)CN2N=C(c3ccc(C)cc3)CCC2=O)cc1OC	-	-	-	-
C=CCN1CCN(Cc2nnnn2Cc2ccc(OC)cc2)CC1	-	-	-	42
Cc1ccc(C)c(S(=O)(=O)Nc2cc(Cl)c3oc(=O)sc3c2)c1	62	-	-	-
O=C(O)CCCC(=O)c1ccccc1	-	-	-	-
Cc1cc(N)c(O)cc1C	100	-	-	-
Cc1ccc2c(c1)c1c(n2CC(O)CNc2ccccc2)C(=O)CCC1 (stereo not given)	.	-	.	.
Cc1ccc(C2=Nn3c(nnc3C3CCCCC3)SC2C)cc1 (stereo not given)	-	-	-	-
SMILES	Mtb MbtI inh	AID504770	PV pol inh	Mtb MenB inh
O=C1CSc2nnc(-c3cccs3)n21	-	-	57	-
Clc1nc(Cl)nc(NNc2nc(Cl)nc(Cl)n2)n1	-	-	-	34
COc1ccc(CCNC(=O)CSc2nncn3c2cc2oc(C)cc23)cc1OC	-	-	-	-
N#Cc1ccc(S(=O)(=O)N2CCNCC2)cc1	-	-	-	27
CN(C)S(=O)(=O)c1cccc(-c2nnc(SCc3cc(Cl)cc4c3OCOC4)n2N)c1	-	-	80.0	-
C=CCN(C)C1CC(=O)N(c2ccc(C)c(Cl)c2)C1=O (stereo not given)	94.5	-	-	-
CC1CCCCN1C(=O)CN1CCN(C)CC1 (stereo not given)	-	-	-	-
Cc1nn(C)c2c1S(=O)(=O)N=C(SCc1c(F)cccc1Cl)S2	84	-	88	-
CCN1CCCC1CNCc1ccccn1 (stereo not given)	-	-	-	-
CC1CN(C(C)(C)C)CCC1(O)c1ccccc1 (stereo not given)	-	-	-	34
S=c1nc(Cc2ccc(Cl)cc2)[nH][nH]1	97	-	-	-
CCOC(=O)c1oc2ccccc2c1COC(=O)c1ccccn1	-	-	-	-
O=C(c1ccccc1)c1ccccc1NC(=O)c1ccccc1C(=O)O	.	.	-	.
CC(C)CN(CC(C)C)C(=O)C1CCCCC1C(=O)O (stereo not given)	-	-	-	30.3
O=C1NNC(=S)C1C1CC1 (stereo not given)	83	-	-	-
O=C(O)CCCNc1nc2ccccc2s1	-	-	-	-
O=C(CCCn1sc2ccccc2c1=O)NCc1cccs1	82	-	-	-
CCOC(=O)NC(=S)Nc1ccc(OC)cc1	-	-	-	-
O=C(N=Nc1c(O)[nH]c2cc3c(cc12)OCCCO3)C1CCCCC1	-	-	-	-
O=C(O)C1C2C=CC3(CN(c4ccc(Cl)c(F)c4)C(=O)C13)O2 (stereo not given)	.	-	-	-
O=C1C=CC(=O)N1c1ccc2ccccc2c1	100	-	-	-
COc1ccccc1N1CCN(C(=O)c2nc(S(=O)(=O)Cc3ccccc3)ncc2Cl)CC1	-	-	-	-
COc1ccc(C(=O)Nc2nc3c(s2)CCc2cc(OC)ccc2-3)cc1	.	.	80	.
Oc1ccc(C(=S)N2CCCCC2)cc1	58	-	-	-
CC12COC3(C(=O)N4CCCCC4)CC1CCC32C (stereo not given)	-	-	-	.
SMILES	Mtb MbtI inh	AID504770	PV pol inh	Mtb MenB inh
CC(=O)N1CCc2cc(-c3csc(N)n3)ccc21	-	-	.	-
O=C(Nc1nnc(C2CCCCC2)s1)C1c2ccccc2Oc2ccccc21	-	-	-	-
COC(=O)c1cnc(NN2C(=O)C=C(C)C2=O)nc1C(F)(F)F	52.9	-	-	-
CN(C)S(=O)(=O)c1ccc(S(=O)(=O)N2CCC(c3nc4ccccc4s3)CC2)cc1	-	-	-	28.9
COc1ccc(OC)c(N2C(=O)C=CC2=O)c1	97	-	-	.
Cc1ccc(-c2ccnc(-c3ccc(O)cc3)n2)cc1	.	-	.	.
Cc1ccn(CCC(=O)O)n1	-	-	-	-
Cc1ccc(-c2nc(N)s[n+]2-c2ccccc2)cc1	.	-2.4	.	.
N[C@@H]1C[C@H]1c1ccccc1	-	.	-	36
COC(=O)c1cc(N2C(=O)C3C4C=CC(C)(O4)C3C2=O)ccc1Cl (stereo not given)	81.2	-	-	-
COC(=O)CSc1nc2ccccc2s1	-	-	-	-
CCOC(=O)c1sc(C)c2c(=O)[nH]c(-c3ccc(SC)cc3)nc12	63.6	-	.	.
COc1ccc(CCNC(=O)c2ccc3c(c2)N(Cc2ccccc2)C(=O)c2ccccc2S3=O)cc1OC (stereo not given)	.	.	-15.0	.
O=C(CSc1nncc(=O)[nH]1)NCc1ccccc1	-	-	-	-
O=C(CCS(=O)(=O)c1ccccc1)N(Cc1ccccn1)c1nc2ccccc2s1	71	-	-	-
CC(=O)N1CCOc2ccc(S(=O)(=O)NC3CCCCCC3)cc21	-	-	-	-
Nc1cc(C(F)(F)F)ccc1-n1cnc2ccccc21	90.1	-	-	.
Oc1[nH]c2ccc(Br)cc2c1N=NC(=S)NCC1CCCO1 (stereo not given)	-	-	90	-
CCCc1cc(=O)[nH]c(SC(C)C(=O)NC(=O)NC)n1 (stereo not given)	-	-	-	-
CC12C=CC(O1)C1C(=O)N(c3ccccc3Cl)C(=O)C12 (stereo not given)	66.2	-	-	.
NNC(=O)Cc1csc2nc(-c3ccccc3)nn12	-	-	-	-
CCOC(=O)Cc1c[nH]c2ccccc12	-	-	-	-
Cc1ccc(O)c(C(=O)c2cnn3c(N)nnc3c2)c1	-	-	64	-
CC1=C(C(=O)Nc2ccccc2)C(c2ccco2)C(C#N)=C(SCC(=O)Nc2ccccc2)N1 (stereo not given)	-	-	-	39
